The text below walks through data of PubChem BioAssay (Tox21).

Values joined by “and” are separate entries in the source; they are usually repeats but may differ in a detail not shown here. Equal entries are not always repeated. Results filed as inconclusive are left out. Where a structure was tested more than once in an assay, its records may differ in their call. Active and inactive are the calls of the source. Unless noted, calls follow the shape of the full dose curve. Numbered stars: 1 amine (or outer) side, 2 acyl side, 3 side chain; on linkers, the order of the positions; unused ones are H or OH. Bridge positions count the residues as written; N and C are the ends. Square brackets hold non-standard residues; d marks the D form. Peptide text beside a SMILES is read from it. I, II: the chains in the order shown. Actinocin(9to1) = Cc1c2oc3c(C)ccc(C(=O)[*:1])c3nc-2c(C(=O)[*:2])c(N)c1=O; NMeV = CN[C@H](C(=O)O)C(C)C; Sar = CNCC(=O)O

The nature of experiment [1]: Nuclear factor erythroid 2-related factor 2/antioxidant responsive element (Nrf2/ARE) small molecule agonists: qHTS cell viability counter screen in human keratinocytes (AID 1919968; active = well fitted curve in the direction sought with a large enough effect in the repeat runs; an effect the other way counts as inactive or inconclusive; also: nearly all actives have a fitted effect of over 55% in size; also: potency is read from the fitted curve at half-maximal effect). In short, it runs like this:
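KeratinoSens HaCaT cells, 1,500/well, preincubated 5 h, then exposed to compounds in DMSO for 23 h at 37 C/5% CO2. Viability read as CellTiter-Fluor fluorescence after 1 h, in the same wells as the ARE-luciferase read.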
In general terms: In qHTS, concentration-response curves come from the screen itself.

Experiment [2] in a line: Nuclear factor erythroid 2-related factor 2/antioxidant responsive element (Nrf2/ARE) small molecule agonists: luciferase reporter gene qHTS assay in human keratinocytes (AID 1919969). Also: nearly all actives have a fitted effect of over 35% in size. Also: potency is read from the fitted curve at half-maximal effect.
For experiment [3], the target named is Gonadotropin-releasing hormone receptor (Homo sapiens) (UniProt P30968). In words: Human gonadotropin-releasing hormone receptor (GnRHR) small molecule agonists, calcium flux assay in GnRHR-HEK293 cells (AID 1920063). Also: nearly all actives have a fitted effect of over 35% in size. In short, it runs like this: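 HEK293 cells stably expressing human GnRHR were dye-loaded for 1 h at 37 C. Compound was added in agonist mode and fluorescence (Ex/Em 480/540) recorded kinetically for 3 min. Fifteen concentrations, triplicates.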
For orientation: A change in cytosolic calcium serves as a functional read-out for many receptors and channels.

The target of experiment [4] is KiSS-1 receptor (Homo sapiens) (UniProt Q969F8). As to the kind of experiment: Human kisspeptin (KISS1R) small molecule agonists, calcium flux assay in KISS1R-HEK293 cells (AID 1920064; active = well fitted curve in the direction sought with a large enough effect in the repeat runs; an effect the other way counts as inactive or inconclusive). The procedure, abridged: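 HEK293 cells stably expressing human KISS1R were loaded with calcium dye for 1 h at 37 C, then given compound; fluorescence (Ex/Em 480/540) was read kinetically for 3 min. Fifteen concentrations, triplicate.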

Experiment [5] in a line: G protein-coupled receptor (GPCR) small molecule agonists, calcium flux assay: HEK293 wild type cell line counter screen (AID 1920065). In short, it runs like this: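 Wild-type HEK293 cells plated 18 h, loaded with calcium dye 1 h at 37 C, then compounds added in agonist mode (ATP as positive control). Kinetic fluorescence Ex/Em 480/540 recorded 3 min at 1 sec intervals; 15 concentrations, triplicate.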

Experiment [6] in a line: p53 small molecule agonists, cell-based qHTS assay with rat liver microsomes (AID 1963578). In short, it runs like this: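 Cells carrying a p53 response element–beta-lactamase reporter were plated and rested 5 h, then dosed with compound in DMSO plus rat liver microsomes and NADPH, each at 0.5 mg/mL final. After 16 h at 37 C, LiveBLAzer substrate was added for 2 h.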
Experiment [7] in a line: p53 small molecule agonists, cell-based qHTS assay (AID 1963582; active = well fitted activation curve with a large enough effect in the signal ratio in the repeat runs, not every such curve was filed as active; the % refers to the signal ratio; also: potency is read from the fitted curve at half-maximal effect). The procedure, abridged: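 p53RE-bla reporter cells, compounds added in DMSO after 5 h plating, incubated 16 h at 37 C. Beta-lactamase read via 2 h room-temperature LiveBLAzer B/G FRET substrate, fluorescence intensity.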
Experiment [8] deals with Beta-2 adrenergic receptor (Homo sapiens) (UniProt P07550). As to the kind of experiment: Adrenergic beta2 receptor (ADRB2) small molecule antagonists, cell-based qHTS assay (AID 1963592). Also: series mostly up to about 92 µM; nearly all actives have a fitted effect of over 50% in size. The procedure, abridged: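 Cells (CHO, stable ADRB2 overexpression) incubated 18-20hr at 37C; compounds added from DMSO; agonist mix (1nM isoproterenol, 100uM IBMX, 25uM Ro-20-1724) added; 0.5hr RT; d2-cAMP and anti-cAMP-cryptate added; 1hr RT; 665/615 nm read.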

Experiment [9] shares this target. As to the kind of experiment: Adrenergic beta2 receptor (ADRB2) small molecule agonists, cell-based qHTS assay (AID 1963593). Also: potency is read from the fitted curve at half-maximal effect.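 As to activation: CHO cells stably overexpressing human ADRB2.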 In short, it runs like this:
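CHO cells stably over-expressing ADRB2 were plated overnight at 37C, then dosed with compounds plus a stimulation mix containing 100uM IBMX and 25uM Ro-20-1724 for 0.5hr at room temperature. cAMP was measured by HTRF competition, 1hr.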

Experiment [10] concerns the target D(2) dopamine receptor (Homo sapiens) (UniProt P14416). As to the kind of experiment: Dopamine D2 receptor (DRD2) small molecule agonists, cell-based qHTS assay (AID 1963594). Also: nearly all actives have a fitted effect of over 35% in size. In short, it runs like this: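 cAMP accumulation in DRD2-HEK293 cells measured by HTRF after 1 h detection; compounds added 10 min before NKH477 (200nM […]) forskolin-analogue stimulation, 30 min at room temperature, with Ro20-1724 present at 0.1 mM final.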

Experiment [11] has the same target. As to the kind of experiment: Dopamine D2 receptor (DRD2) small molecule antagonists, cell-based qHTS assay (AID 1963595; active = well fitted inhibition curve with a large enough effect in the signal ratio in the repeat runs, with a control signal flat; the % refers to the signal ratio). In short, it runs like this: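 In this cell-based antagonist screen, compounds act for 10 min at room temperature before a 30 min challenge with 12 nM quinpirole and 200 nM NKH477. cAMP is quantified by HTRF competition in DRD2-HEK293 cells containing 0.1 mM Ro20-1724.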

Experiment [12] is described as follows: p53 small molecule agonists, cell-based qHTS assay with rat liver microsomes: qHTS cell viability counter screen (AID 1963580). Also: nearly all actives have a fitted effect of over 45% in size. In short, it runs like this: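 HCT-116 p53RE-bla, 4,000 cells/well, 5 h pre-incubation; cpd + rat liver microsomes 0.5 mg/mL + NADPH 0.5 mg/mL (final); 16 h, 37 C; CellTiter-Glo, 30 min RT; luminescence.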
Experiment [13] concerns the target 5-hydroxytryptamine receptor 2A (Homo sapiens) (UniProt P28223). As to the kind of experiment: 5-hydroxytryptamine receptor 2A (HTR2A) small molecule antagonists, cell-based qHTS assay (AID 1963586). Also: nearly all actives have a fitted effect of over 45% in size. The procedure, abridged: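 Antagonist-mode intracellular calcium assay: DOI (4 nM) added after 5 min compound pre-incubation at room temperature to dye-loaded HTR2A-CHO cells. Fluorescence followed for 3 min, sampled every second.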

Experiment [14] shares this target. In words: 5-hydroxytryptamine receptor 2A (HTR2A) small molecule agonists, cell-based qHTS assay (AID 1963587). Also: nearly all actives have a fitted effect of over 30% in size. In short, it runs like this:
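Kinetic calcium-flux fluorescence (2 min, 1 sec intervals) after compound addition in agonist mode. HTR2A-CHO cells were cultured 18 h, then dye-loaded 1 h at 37 C.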

Experiment [15] addresses Muscarinic acetylcholine receptor M1 (Homo sapiens) (UniProt P11229). In words: Cholinergic receptor muscarinic 1 (CHRM1) small molecule antagonists, cell-based qHTS assay (AID 1963588). Also: nearly all actives have a fitted effect of over 40% in size. Also: potency is read from the fitted curve at half-maximal effect. In short, it runs like this: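 CHRM1-CHO calcium-flux assay, antagonist mode. Cells were seeded 18 h, dye-loaded 1 h at 37 C and given compound for 5 min at RT, then acetylcholine was added at 50nM. FDSS fluorescence was read 3 min; 15 concentrations, three runs.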

The target is the same in experiment [16]. As to the kind of experiment: Cholinergic receptor muscarinic 1 (CHRM1) small molecule agonists, cell-based qHTS assay (AID 1963589). Also: nearly all actives have a fitted effect of over 35% in size. The procedure, abridged: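 CHO cells stably expressing human CHRM1 were loaded with calcium dye for 1 h at 37 C, then compound was added in agonist mode. Intracellular calcium fluorescence was followed kinetically at 1 s intervals. Fifteen concentrations were tested in three independent runs.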

Experiment [17] in a line: cAMP Responsive Elements (CRE) small molecule agonists, cell-based qHTS assay (AID 1963590). In short, it runs like this: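 CRE-bla HEK 293T cells, 2,000/well in DMEM with 10% dialyzed FBS and 25 mM HEPES, pre-incubated 18 h at 37 C, then exposed to compound 3 h at 37 C. Beta-lactamase reporter read with LiveBLAzer B/G FRET substrate after 2 h at room temperature.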
Experiment [18] in a line: cAMP Responsive Elements (CRE) small molecule antagonists, cell-based qHTS assay (AID 1963591; active = well fitted inhibition curve with a large enough effect in the signal ratio in the repeat runs, not every such curve was filed as active; the % refers to the signal ratio). In short, it runs like this:
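CRE-bla HEK293T cells plated 18 h, then given compound plus NKH477 at 0.25 uM final for 3 h at 37C. Beta-lactamase reporter read with LiveBLAzer B/G FRET substrate after 2 h at room temperature.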

Experiment [19] can be described thus: p53 small molecule agonists, cell-based qHTS assay with human liver microsomes: qHTS cell viability counter screen (AID 1963579). Also: nearly all actives have a fitted effect of over 45% in size. The procedure, abridged: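 Cytotoxicity counter screen: p53RE-bla, 4,000 cells/well; 5 h settle, 37 C/5% CO2; cpd + HLM 0.5 mg/mL + NADPH 0.5 mg/mL (final); 16 h, 37 C; CellTiter-Glo, 30 min RT, luminescence.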
The nature of experiment [20]: p53 small molecule agonists, cell-based qHTS assay: qHTS cell viability counter screen (AID 1963581). Also: nearly all actives have a fitted effect of over 45% in size. The procedure, abridged: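 p53RE-bla HCT-116 cells, compounds added 5 h after plating and incubated 16 h at 37 C. Cytotoxicity measured in the same wells as intracellular ATP by CellTiter-Glo luminescence after 30 min at room temperature.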

Chain of Gonadotropin-releasing hormone receptor (Homo sapiens) (P30968 whole entry, looked up): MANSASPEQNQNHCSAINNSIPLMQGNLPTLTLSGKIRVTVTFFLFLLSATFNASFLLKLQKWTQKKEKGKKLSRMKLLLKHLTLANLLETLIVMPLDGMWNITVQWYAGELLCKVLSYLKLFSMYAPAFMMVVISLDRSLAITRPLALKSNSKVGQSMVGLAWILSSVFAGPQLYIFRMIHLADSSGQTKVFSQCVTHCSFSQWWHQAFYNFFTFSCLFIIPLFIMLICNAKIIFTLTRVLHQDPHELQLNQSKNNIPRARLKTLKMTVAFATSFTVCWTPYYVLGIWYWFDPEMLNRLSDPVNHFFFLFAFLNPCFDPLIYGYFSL
Chain of Beta-2 adrenergic receptor (Homo sapiens) (P07550 whole entry, looked up): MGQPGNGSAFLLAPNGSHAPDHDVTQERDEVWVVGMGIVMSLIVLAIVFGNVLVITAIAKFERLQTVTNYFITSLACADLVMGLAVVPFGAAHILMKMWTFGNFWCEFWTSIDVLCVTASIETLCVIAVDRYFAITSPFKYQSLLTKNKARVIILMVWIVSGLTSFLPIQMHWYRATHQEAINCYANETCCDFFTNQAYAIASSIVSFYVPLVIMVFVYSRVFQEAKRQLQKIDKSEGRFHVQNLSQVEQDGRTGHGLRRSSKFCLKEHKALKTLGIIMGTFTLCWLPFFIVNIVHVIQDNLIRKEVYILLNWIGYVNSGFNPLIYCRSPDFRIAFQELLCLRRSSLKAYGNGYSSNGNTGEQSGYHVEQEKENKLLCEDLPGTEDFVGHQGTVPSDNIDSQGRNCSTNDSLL
Chain of Muscarinic acetylcholine receptor M1 (Homo sapiens) (P11229 whole entry, looked up): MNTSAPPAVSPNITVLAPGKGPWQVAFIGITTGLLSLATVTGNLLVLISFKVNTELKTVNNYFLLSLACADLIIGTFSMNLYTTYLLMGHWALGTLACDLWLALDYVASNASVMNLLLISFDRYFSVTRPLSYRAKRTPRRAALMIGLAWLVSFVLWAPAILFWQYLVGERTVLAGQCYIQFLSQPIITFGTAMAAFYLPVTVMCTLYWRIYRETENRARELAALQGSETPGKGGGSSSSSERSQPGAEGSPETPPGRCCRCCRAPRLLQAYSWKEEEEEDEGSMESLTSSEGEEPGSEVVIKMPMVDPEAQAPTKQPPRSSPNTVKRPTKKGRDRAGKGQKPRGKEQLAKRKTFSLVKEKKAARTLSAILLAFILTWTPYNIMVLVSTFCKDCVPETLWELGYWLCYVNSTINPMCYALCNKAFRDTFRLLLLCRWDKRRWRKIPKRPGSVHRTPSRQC
Chain of 5-hydroxytryptamine receptor 2A (Homo sapiens) (P28223 whole entry, looked up): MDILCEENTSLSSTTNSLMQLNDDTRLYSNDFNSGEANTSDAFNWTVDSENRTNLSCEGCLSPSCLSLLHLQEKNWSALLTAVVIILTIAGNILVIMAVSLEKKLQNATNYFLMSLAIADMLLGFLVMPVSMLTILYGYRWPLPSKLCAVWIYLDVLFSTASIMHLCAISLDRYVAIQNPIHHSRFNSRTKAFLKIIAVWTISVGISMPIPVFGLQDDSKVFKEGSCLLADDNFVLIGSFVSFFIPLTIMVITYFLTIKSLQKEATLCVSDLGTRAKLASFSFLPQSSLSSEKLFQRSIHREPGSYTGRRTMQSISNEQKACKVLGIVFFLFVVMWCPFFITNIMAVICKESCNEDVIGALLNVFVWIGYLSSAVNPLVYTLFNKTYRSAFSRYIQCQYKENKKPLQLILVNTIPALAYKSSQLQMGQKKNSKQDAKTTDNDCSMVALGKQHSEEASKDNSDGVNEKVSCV
Chain of KiSS-1 receptor (Homo sapiens) (Q969F8 whole entry, looked up): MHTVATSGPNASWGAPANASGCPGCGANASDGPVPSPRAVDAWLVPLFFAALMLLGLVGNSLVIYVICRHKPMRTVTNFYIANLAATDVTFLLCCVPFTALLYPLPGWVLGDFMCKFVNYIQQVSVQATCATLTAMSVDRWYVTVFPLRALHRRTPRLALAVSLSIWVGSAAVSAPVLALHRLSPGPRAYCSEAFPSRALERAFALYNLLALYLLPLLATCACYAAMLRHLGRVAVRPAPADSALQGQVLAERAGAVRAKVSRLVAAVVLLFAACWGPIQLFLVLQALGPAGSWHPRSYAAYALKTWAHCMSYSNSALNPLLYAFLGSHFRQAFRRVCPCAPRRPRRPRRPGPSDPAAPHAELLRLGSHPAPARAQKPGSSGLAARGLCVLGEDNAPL
Chain of D(2) dopamine receptor (Homo sapiens) (P14416 whole entry, looked up): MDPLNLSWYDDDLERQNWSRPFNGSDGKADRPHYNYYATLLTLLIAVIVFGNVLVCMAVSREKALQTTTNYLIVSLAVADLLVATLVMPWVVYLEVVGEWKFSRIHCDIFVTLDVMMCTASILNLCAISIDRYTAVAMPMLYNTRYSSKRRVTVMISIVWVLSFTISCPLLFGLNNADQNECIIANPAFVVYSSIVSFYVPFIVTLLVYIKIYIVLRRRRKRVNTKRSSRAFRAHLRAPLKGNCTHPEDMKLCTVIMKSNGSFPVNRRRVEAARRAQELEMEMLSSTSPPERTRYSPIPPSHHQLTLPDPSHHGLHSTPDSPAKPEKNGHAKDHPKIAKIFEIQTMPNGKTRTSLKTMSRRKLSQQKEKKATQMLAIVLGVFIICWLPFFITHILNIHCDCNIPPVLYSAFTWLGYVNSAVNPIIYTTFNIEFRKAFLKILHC

Consider `Cc1c2oc3c(C)ccc(C(=O)N[C@@H]4C(=O)N[C@H](C(C)C)C(=O)N5CCC[C@H]5C(=O)N(C)CC(=O)N(C)[C@@H](C(C)C)C(=O)O[C@@H]4C)c3nc-2c(C(=O)N[C@@H]2C(=O)N[C@H](C(C)C)C(=O)N3CCC[C@H]3C(=O)N(C)CC(=O)N(C)[C@@H](C(C)C)C(=O)O[C@@H]2C)c(N)c1=O` (I: T[dV]P[Sar][NMeV] / II: T[dV]P[Sar][NMeV]; ester I:1-I:C, II:1-II:C; linker I:N-II:N via Actinocin(9to1)), for which the Potency is 42.1 nM (active) in [1]; “inactive and 42.2 nM (active)” in experiment [2]; 2.2 nM (active) in experiment [7]. In addition, the Potency entry in experiment [3], in [4], in experiment [5], in experiment [6], in [8] and in experiment [9] was “inactive” throughout. Also, the Potency entry in experiment [10] and in [11] was “inactive” each time.
As for `O=c1[nH]c2ccccc2c(=O)n1CCCl`, the Potency entry in [1], in experiment [2], in experiment [3], in experiment [4], in experiment [5] and in [6] was “inactive” in each case. Also, the Potency result in [12], in experiment [7], in experiment [13], in [14], in experiment [15] and in experiment [16] was “inactive” in each case. The Potency entry in [17], in experiment [18], in experiment [8], in experiment [9], in experiment [10] and in experiment [11] was “inactive” throughout.
For the compound `CC(=O)CC(C)(C)C1CCCCC1`, the Potency entry in [1], in experiment [2], in experiment [3], in experiment [4], in experiment [5] and in experiment [19] was “inactive” throughout. Moreover, the Potency entry in experiment [12], in experiment [20], in experiment [7], in [13], in experiment [14] and in experiment [15] was “inactive” each time. Moreover, the Potency result in experiment [16], in experiment [17], in experiment [18], in experiment [8], in experiment [9] and in experiment [10] was “inactive” in each case. Besides, in [11], the Potency entry was “inactive”.
In the case of `Cc1ccccc1C`, the Potency entry in experiment [1], in experiment [2], in experiment [3], in experiment [4], in [5] and in [19] was “inactive” each time. The Potency entry in [12], in experiment [20], in [7], in experiment [13], in [14] and in [16] was “inactive” throughout. Further, the Potency entry in experiment [17], in [18], in experiment [8], in experiment [9], in experiment [10] and in experiment [11] was “inactive” each time. Moreover, the Potency in experiment [15] is 1.5 nM (active).
Consider `CCC(CO)CO`, for which the Potency result in [1], in experiment [2], in experiment [3], in experiment [4], in experiment [5] and in experiment [6] was “inactive” each time. Further, the Potency entry in experiment [12], in experiment [20], in experiment [13], in experiment [14], in [15] and in [16] was “inactive” each time. Further, the Potency result in experiment [17], in [18], in experiment [8], in experiment [10] and in experiment [11] was “inactive” each time.
`NS(=O)(=O)c1cc2c(cc1C(F)(F)F)NC(Cc1ccccc1)NS2(=O)=O` (centres undefined): the Potency result in experiment [1], in [2], in [3], in experiment [4], in [5] and in experiment [6] was “inactive” throughout. Also, the Potency result in experiment [20], in [13], in experiment [14], in experiment [15], in experiment [16] and in [17] was “inactive” throughout. In addition, the Potency result in experiment [18], in [8], in experiment [10] and in [11] was “inactive” throughout. Besides, the Potency in experiment [9] was 1500 nM (active).
Take `CC(=O)c1sc(C)nc1C`: the Potency entry in [1], in experiment [2], in [3], in [4], in experiment [5] and in experiment [19] was “inactive” throughout. The Potency entry in experiment [12], in [20], in [7], in experiment [13], in experiment [14] and in experiment [15] was “inactive” throughout. Besides, the Potency result in experiment [16], in experiment [17], in experiment [18], in experiment [8], in experiment [10] and in [11] was “inactive” in each case.
